Records with an inconclusive call do not appear. Values without a mark were called inactive. Active and inactive are the calls of the source. Unless noted, the call rests on the fitted dose curve; in most records, active means well fitted curve in the direction sought with a large enough effect; inconclusive means small, poorly fitted or top-dose-only effect, or another doubt; inactive means no such curve, though single readings can be large; an effect the other way counts as inactive or inconclusive.

For experiment [1], the target named is Calcium and integrin-binding protein 1 (Homo sapiens) (UniProt Q99828). Kind of experiment: Validation qHTS for Identification of Calcium Integrin Binding protein 1 (CIB1) Competitor (AID 1508618). Further: on the % scale 0 is the no-effect control and ±100 the full control effect. The essentials:
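CIB1-GST (1 uM final) incubated 15 min at room temperature with compounds (up to 114 uM), then FITC-labelled alphaIIb peptide (100 nM) added. FP read (Ex 480/Em 540) after 15 min, pH 7.4 buffer containing 5 mM CaCl2.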
(Quantitative high-throughput screening tests each substance at several concentrations.)

Experiment [2] in a line: Primary qHTS for small molecule stabilizers of the endoplasmic reticulum resident proteome: Secreted ER Calcium Modulated Protein (SERCaMP) assay (AID 1508630). Further: on the % scale 0 is the no-effect control and ±100 the full control effect. The essentials:
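The SH-SY5Y reporter protocol was run at 3 concentrations up to 38.3 uM (primary) or 11 concentrations (follow-up): 16 h compound, 100 nM thapsigargin for 4 h, then extracellular luciferase luminescence.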

Experiment [3] can be described thus: A High-Content qHTS Against Drug Library for the Identification of Small Molecules that Inhibit DYT1 Early Onset Primary Dystonia-Associated Cell Pathology (AID 1645839; calls by dose curve; further: potency means the concentration at half of the fitted maximal effect). The essentials:
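High-content imaging quantified EGFP-TorsinA mislocalization in HEK293-derived cells inducibly expressing DYT1 mutant torsinA, after 48 h exposure to compound given together with tetracycline induction. Cell count served as a toxicity channel alongside %pathology.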

Experiment [4] deals with Cytochrome P450 2D6 (Homo sapiens) (UniProt P10635). As to the kind of experiment: Cytochrome P450 family 2 subfamily D member 6 (CYP2D6) small molecule antagonists: luciferase biochemical (cell-free) qHTS assay (AID 1645840; active means well fitted curve in the direction sought with a large enough effect in the repeat runs; an effect the other way counts as inactive or inconclusive; further: nearly all actives have a fitted effect of over 55% in size; further: potency means the concentration at half of the fitted maximal effect). The essentials: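 P450-Glo CYP2D6 system: proluciferin substrate converted by enzyme to luciferin, read by luminescence proportional to activity. Enzyme-substrate mix with compound 10 min at room temperature, then NADPH regeneration 1 h before detection reagent.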
Cytochrome P450 2D6 (Homo sapiens), sequence (P10635 whole entry, looked up): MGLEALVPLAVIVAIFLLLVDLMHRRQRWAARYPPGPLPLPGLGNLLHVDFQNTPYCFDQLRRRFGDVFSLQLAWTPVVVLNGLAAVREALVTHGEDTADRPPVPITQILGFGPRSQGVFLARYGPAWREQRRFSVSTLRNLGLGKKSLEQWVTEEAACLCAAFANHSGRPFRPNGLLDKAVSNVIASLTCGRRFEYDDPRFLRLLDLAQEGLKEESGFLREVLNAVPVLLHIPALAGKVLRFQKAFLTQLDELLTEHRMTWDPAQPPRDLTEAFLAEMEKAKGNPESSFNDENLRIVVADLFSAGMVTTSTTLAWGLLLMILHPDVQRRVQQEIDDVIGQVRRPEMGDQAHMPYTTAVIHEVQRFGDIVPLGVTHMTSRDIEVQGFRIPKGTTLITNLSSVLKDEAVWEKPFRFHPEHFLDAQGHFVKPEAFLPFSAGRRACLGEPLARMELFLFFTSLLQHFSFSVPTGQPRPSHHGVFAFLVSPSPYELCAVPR

Experiment [5] addresses Cytochrome P450 2C9 (Homo sapiens) (UniProt P11712). Kind of experiment: Cytochrome P450 family 2 subfamily C member 9 (CYP2C9) small molecule antagonists: luciferase biochemical (cell-free) qHTS assay (AID 1645842; active means well fitted curve in the direction sought with a large enough effect in the repeat runs; an effect the other way counts as inactive or inconclusive; further: nearly all actives have a fitted effect of over 55% in size; further: potency means the concentration at half of the fitted maximal effect). The essentials: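 P450-Glo CYP2C9 system: proluciferin substrate with enzyme in mix containing 0.4% BSA, 10 min at room temperature, then NADPH regeneration solution added and incubated 1 h at 37C. Detection reagent stopped reaction; luminescence read after 20 min as RLU.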

Experiment [6] can be described thus: Primary qHTS for inhibitors of nuclear receptor binding SET domain protein 2 (NSD2) in an isogenic RCH-ACV NSD2 p.E1099K mutant (9B) (AID 1645876). Further: nearly all actives have a fitted effect of over 70% in size. Further: potency means the concentration at half of the fitted maximal effect.
Experiment [7] in a line: Primary qHTS for inhibitors of nuclear receptor binding SET domain protein 2 (NSD2) in an RCH-ACV wild type WT cells (2C) (AID 1645877). Further: nearly all actives have a fitted effect of over 70% in size. Further: potency means the concentration at half of the fitted maximal effect.
The target in experiment [8] is Calcium and integrin-binding protein 1 (Homo sapiens) (UniProt Q99828). As to the kind of experiment: Primary qHTS for Identification of Calcium Integrin Binding Protein 1 (CIB1) Competitor (AID 1508620).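 Further: GST tagged CIB1 binding a fluorescein labelled alphaIIb integrin peptide tracer; top concentration of the series differs between compounds; on the % scale 0 is the no-effect control and ±100 the full control effect.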 The essentials:
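CIB1-GST (1 uM final) and compound incubated 15 min at room temperature before adding FITC-alphaIIb peptide tracer (100 nM final). Competition for binding read by fluorescence polarization (ex 480, em 540) after another 15 min at room temperature.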

The nature of experiment [9]: Counterscreen qHTS for small molecule stabilizers of the endoplasmic reticulum resident proteome: GLuc-NoTag assay (AID 1508627).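 Further: SH-SY5Y cells given compound then 100 nM thapsigargin to empty ER calcium; series mostly up to about 76 µM; 0% = thapsigargin alone and -100% = DMSO vehicle control.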 The essentials: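 Counterscreen line: SH-SY5Y-GLuc-NoTag cells, treated with compound 19 hr before a 4 hr, 100 nM thapsigargin calcium depletion. Secreted Gaussia luciferase in the medium was measured by luminescence after coelenterazine was added (0.07x final), with cells unlysed.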
On the technique in general: The purpose of a counterscreen is to sort out artefacts and off-target activity.

Experiment [10] is described as follows: Cell Viability qHTS for small molecule stabilizers of the endoplasmic reticulum resident proteome (AID 1508629).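 Further: human SH-SY5Y neuroblastoma cells carrying the GLuc-SERCaMP reporter; compound exposure about 46 h in total before the viability read; on the % scale 0 is the no-effect control and ±100 the full control effect.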 The settings on record: cell viability counter-screen, 100 nM thapsigargin for final 4 h.
For the next experiment, the target named is Papain (Carica papaya) (UniProt P00784). Kind of experiment: Primary qHTS assay for inhibitors of the protease papain (AID 1645873).
Papain (Carica papaya), sequence (P00784 whole entry, looked up): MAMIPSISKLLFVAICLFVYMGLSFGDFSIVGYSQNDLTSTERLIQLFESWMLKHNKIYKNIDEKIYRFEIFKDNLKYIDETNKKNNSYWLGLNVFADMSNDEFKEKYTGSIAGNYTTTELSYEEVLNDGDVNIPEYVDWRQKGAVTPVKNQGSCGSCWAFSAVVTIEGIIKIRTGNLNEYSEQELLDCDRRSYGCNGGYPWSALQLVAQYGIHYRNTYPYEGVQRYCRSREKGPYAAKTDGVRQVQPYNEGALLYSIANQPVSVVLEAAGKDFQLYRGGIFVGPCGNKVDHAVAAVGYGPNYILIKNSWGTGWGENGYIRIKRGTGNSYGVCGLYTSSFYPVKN
Experiment [11] has as its target Rap guanine nucleotide exchange factor 3 (Homo sapiens) (UniProt O95398). Kind of experiment: Confirmatory qHTS for antagonist of cAMP-regulated guanine nucleotide exchange factor 3 (EPAC1) (AID 1645880).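 Further: plate controls were DMSO only for no effect and full effect of the ATA control for full effect; nearly all actives have a fitted effect of over 55% in size.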 The essentials: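 Released BODIPY-GDP fluoresces less than Rap1-bound BODIPY-GDP; the signal is followed at 480/540 nm at 5-min intervals over 30 min, after 5 min at room temperature. Reactions contain 100 nM EPAC1, 250 nM RAP1B-BODIPY-GDP and 50 uM GDP; results are normalized to ATA and DMSO.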

Experiment [12] has the same target. As to the kind of experiment: Confirmatory qHTS for agonist of cAMP-regulated guanine nucleotide exchange factor 3 (EPAC1) (AID 1645881).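 Further: EPAC1 catalysed release of BODIPY-GDP from Rap1B seen as fluorescence loss; 100% = effect of cAMP agonist control; nearly all actives have a fitted effect of over 75% in size.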
Experiment [13] addresses Rap guanine nucleotide exchange factor 4 (Homo sapiens) (UniProt Q8WZA2). Kind of experiment: Confirmatory qHTS for agonist of cAMP-regulated guanine nucleotide exchange factor 4 (EPAC2) (AID 1645884).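 Further: nucleotide exchange releases bodipy-GDP from Rap1 and this lowers its fluorescence; on the % scale 0 is the no-effect control and ±100 the full control effect; nearly all actives have a fitted effect of over 65% in size.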
The target is the same in experiment [14]. Kind of experiment: Confirmatory qHTS for antagonist of cAMP-regulated guanine nucleotide exchange factor 4 (EPAC2) (AID 1645885). Further: potency means the concentration at half of the fitted maximal effect; nearly all actives have a fitted effect of over 25% in size.

Rap guanine nucleotide exchange factor 4 (Homo sapiens), sequence (Q8WZA2 whole entry, looked up): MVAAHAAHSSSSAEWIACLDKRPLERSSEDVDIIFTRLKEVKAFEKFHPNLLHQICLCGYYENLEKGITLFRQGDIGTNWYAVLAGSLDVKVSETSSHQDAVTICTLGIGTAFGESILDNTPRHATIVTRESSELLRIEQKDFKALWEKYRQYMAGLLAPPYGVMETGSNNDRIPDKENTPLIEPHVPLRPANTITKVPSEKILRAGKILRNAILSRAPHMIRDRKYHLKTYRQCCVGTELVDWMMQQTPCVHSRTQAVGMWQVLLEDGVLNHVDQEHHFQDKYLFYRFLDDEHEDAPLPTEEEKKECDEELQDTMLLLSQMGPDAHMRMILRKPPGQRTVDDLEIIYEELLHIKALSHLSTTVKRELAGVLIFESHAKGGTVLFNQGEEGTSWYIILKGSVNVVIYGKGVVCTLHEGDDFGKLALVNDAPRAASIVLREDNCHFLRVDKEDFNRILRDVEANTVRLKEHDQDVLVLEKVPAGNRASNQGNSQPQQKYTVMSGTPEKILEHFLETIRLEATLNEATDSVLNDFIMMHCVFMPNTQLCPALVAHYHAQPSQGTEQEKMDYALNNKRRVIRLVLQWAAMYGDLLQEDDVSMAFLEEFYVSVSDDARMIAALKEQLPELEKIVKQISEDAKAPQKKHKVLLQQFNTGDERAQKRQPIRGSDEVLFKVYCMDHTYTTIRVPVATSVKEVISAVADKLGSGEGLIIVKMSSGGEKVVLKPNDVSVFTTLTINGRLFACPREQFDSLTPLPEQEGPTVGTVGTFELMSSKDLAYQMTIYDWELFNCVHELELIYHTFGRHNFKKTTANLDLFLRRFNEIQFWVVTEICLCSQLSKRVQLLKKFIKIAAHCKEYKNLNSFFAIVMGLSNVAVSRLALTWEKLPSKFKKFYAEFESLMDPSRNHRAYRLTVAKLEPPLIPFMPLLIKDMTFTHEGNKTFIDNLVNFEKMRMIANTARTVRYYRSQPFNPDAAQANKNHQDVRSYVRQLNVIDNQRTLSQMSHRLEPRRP
Cytochrome P450 2C9 (Homo sapiens), sequence (P11712 whole entry, looked up): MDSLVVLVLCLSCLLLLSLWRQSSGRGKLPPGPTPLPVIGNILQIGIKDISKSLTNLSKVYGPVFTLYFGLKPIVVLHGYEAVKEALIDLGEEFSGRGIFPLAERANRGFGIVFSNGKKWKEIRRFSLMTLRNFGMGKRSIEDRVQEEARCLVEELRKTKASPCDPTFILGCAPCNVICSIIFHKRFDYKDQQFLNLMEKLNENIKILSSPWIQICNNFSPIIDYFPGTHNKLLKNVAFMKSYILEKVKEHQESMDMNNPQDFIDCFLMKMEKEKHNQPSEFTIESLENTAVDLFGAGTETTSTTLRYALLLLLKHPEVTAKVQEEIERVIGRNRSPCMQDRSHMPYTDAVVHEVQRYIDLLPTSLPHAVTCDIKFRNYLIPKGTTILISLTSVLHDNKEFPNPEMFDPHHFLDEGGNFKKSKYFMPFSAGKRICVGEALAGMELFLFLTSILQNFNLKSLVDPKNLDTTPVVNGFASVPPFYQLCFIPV
Calcium and integrin-binding protein 1 (Homo sapiens), sequence (Q99828 whole entry, looked up): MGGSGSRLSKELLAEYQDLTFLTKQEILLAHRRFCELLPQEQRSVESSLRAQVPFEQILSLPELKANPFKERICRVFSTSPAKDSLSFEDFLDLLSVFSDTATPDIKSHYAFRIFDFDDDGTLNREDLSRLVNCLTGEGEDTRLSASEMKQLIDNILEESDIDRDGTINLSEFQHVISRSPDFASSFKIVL
Rap guanine nucleotide exchange factor 3 (Homo sapiens), sequence (O95398 whole entry, looked up): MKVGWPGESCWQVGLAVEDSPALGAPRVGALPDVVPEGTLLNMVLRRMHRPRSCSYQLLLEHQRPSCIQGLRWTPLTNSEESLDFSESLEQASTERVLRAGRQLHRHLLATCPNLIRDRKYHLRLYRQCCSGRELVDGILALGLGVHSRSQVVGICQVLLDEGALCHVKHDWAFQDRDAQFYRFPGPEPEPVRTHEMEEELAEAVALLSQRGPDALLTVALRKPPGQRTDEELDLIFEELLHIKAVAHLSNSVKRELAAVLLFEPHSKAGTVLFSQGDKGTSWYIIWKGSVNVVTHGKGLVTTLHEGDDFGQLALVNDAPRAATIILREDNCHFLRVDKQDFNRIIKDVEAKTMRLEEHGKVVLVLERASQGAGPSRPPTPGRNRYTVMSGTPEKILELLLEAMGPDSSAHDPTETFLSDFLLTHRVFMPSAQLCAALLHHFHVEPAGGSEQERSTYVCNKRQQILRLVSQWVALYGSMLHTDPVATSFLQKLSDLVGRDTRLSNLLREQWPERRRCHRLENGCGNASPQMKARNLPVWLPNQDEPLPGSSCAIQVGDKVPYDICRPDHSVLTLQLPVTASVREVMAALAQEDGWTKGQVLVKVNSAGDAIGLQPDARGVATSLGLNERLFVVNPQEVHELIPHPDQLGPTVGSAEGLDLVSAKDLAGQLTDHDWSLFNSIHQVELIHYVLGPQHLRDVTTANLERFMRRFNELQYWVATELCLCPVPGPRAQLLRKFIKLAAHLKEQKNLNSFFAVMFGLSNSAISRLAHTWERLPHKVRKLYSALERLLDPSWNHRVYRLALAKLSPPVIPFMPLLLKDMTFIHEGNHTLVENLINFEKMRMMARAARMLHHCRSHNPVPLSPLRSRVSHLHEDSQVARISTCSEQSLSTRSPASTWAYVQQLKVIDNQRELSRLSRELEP

As for `CO[C@@]1(NC(=O)CSCC#N)C(=O)N2C(C(=O)O)=C(CSc3nnnn3C)CS[C@@H]21`, in [1], the result was inactive. The Potency result in experiment [2], in experiment [3], in experiment [4], in experiment [5], in experiment [6] and in [7] was “inactive” throughout.

Turning to `Cc1nc2sccn2c(=O)c1CCN1CCC(=C(c2ccc(F)cc2)c2ccc(F)cc2)CC1`, the Potency result (in [8]; in [9]; with Papain (Carica papaya); in experiment [12]; in [13]) was “inactive” each time. Further, the max response in experiment [10] is -2.38%. The Potency in experiment [4] was 3.09 µM (active); in [14] it was 44.1 µM (active). Further, the outcome in experiment [11] was inactive.

Turning to `CCCOc1ccccc1-c1nc2n[nH]nc2c(=O)[nH]1`, the Potency entry (in experiment [8]; in experiment [2]; in experiment [3]; in experiment [4]; in [5]; in the experiment with Papain (Carica papaya)) was “inactive” throughout.

Turning to `CCN(CC)CCOCCOC(=O)C1(c2ccccc2)CCCC1`, the result in experiment [1] was inactive. Moreover, the Potency result (in [8]; in experiment [3]; in experiment [5]; in the experiment with Papain (Carica papaya); in experiment [6]) was “inactive” in each case.

`CCN1CCc2nc(N)oc2CC1`: the Potency entry in experiment [8], in experiment [2], in [3], in experiment [4], in experiment [5] and in experiment [6] was “inactive” throughout. Also, the Potency entry in experiment [7] is “inactive”.

Consider `Fc1ccc(C(c2ccc(F)cc2)N2CCN(C/C=C/c3ccccc3)CC2)cc1`, for which the result in experiment [1] was inactive. For the same compound, the Potency entry (in experiment [8]; in the experiment with Papain (Carica papaya)) was “inactive” each time. For the same compound, the results for the Potency in [3] and in experiment [5] were 12.6 µM (active) and 7.76 µM (active), respectively.

`COc1cc2c(cc1OC)-c1cc(=Nc3c(C)cc(C)cc3C)n(C)c(=O)n1CC2`: in experiment [1], the result was inactive. Further, the Potency entry in experiment [8] and in [12] was “inactive” each time. Besides, the Potency in [4] was 12.3 µM (active); in experiment [5], 0.49 µM (active); in experiment [6], 15 µM (active); in experiment [7], 15 µM (active); in experiment [14] it was 44.1 µM (active).

For `Cc1ccc(/C(=C\CN2CCCC2)c2ccccn2)cc1`, the outcome in [1] was inactive. Further, the Potency result (in [8]; in [3]; in experiment [5]; with Papain (Carica papaya); in experiment [6]) was “inactive” in each case.

With `Cc1nnc(SCC2=C(C(=O)O)N3C(=O)[C@@H](NC(=O)Cn4cnnn4)[C@H]3SC2)s1`, the Potency result (in experiment [2]; in experiment [3]; in experiment [5]; with Papain (Carica papaya); in [6]) was “inactive” in each case.

As to `Cc1cc(C)c(/C=C2\C(=O)Nc3ccccc32)[nH]1`, the Potency result (in experiment [8]; in [3]; in experiment [4]; with Papain (Carica papaya); in experiment [6]) was “inactive” in each case. In addition, the Potency in [5] is 9.77 µM (active).

As to `CCCCCN(CCCCC)C(=O)C(CCC(=O)O)NC(=O)c1ccc(Cl)c(Cl)c1` (centres undefined), the Potency result in experiment [8], in [2] and in [6] was “inactive” in each case. Moreover, in [5], the Potency was 1.38 µM (active).

On to `CCCCNc1c(C(=O)OCC)c(C)nc2c1cnn2CC`, for which, in experiment [1], the outcome was inactive. Besides, the Potency entry (in experiment [8]; in [3]; in the experiment with Papain (Carica papaya)) was “inactive” throughout. Also, in experiment [5], the Potency is 17.4 µM (active).

Values taken from PubChem BioAssay (NCATS).
